The text below walks through data of the antibiotic and cytotoxicity screens of Wong et al. (2023).

Molecules are shown by their SMILES. Among all 39,000 compounds or so, about 500 (1.3%) were called active. The full list was thinned out, with actives kept by preference.

The subject of this assay is S. aureus RN4220. The experiment in a line: growth inhibition call (relative growth <= 0.2). The note with it: 50 µM.
As to `Cn1cnc(CCNC(=O)C[C@@H]2CC[C@H]3[C@@H](COC[C@H](O)CN3C(=O)Nc3ccc(C(F)(F)F)cc3)O2)c1`, the growth inhibition call is “inactive”.
As for `CNC(=O)c1cccc(NC(=S)NC)c1`, the entry is “inactive”.
As for `COc1ccc(NC(=O)Nc2ccc3c(c2)C(=O)N([C@H](C)CO)C[C@@H](C)[C@@H](CN(C)Cc2ccc(C(=O)Nc4ccccc4N)cc2)O3)cc1`, the entry is “inactive”.
As for `CNC(CC(C)C)C(=O)NC1C(=O)NC(CC(N)=O)C(=O)NC2C(=O)NC3C(=O)NC(C(=O)NC(C(=O)O)c4cc(O)cc(O)c4-c4cc3ccc4O)C(O)c3ccc(c(Cl)c3)Oc3cc2cc(c3OC2OC(CO)C(O)C(O)C2OC2CC(C)(N)C(O)C(C)O2)Oc2ccc(cc2Cl)C1O.Cl` (configuration not stated), the entry is “active”.
Regarding `CC(=O)OCC1=C(C(=O)[O-])N2C(=O)C(NC(=O)Cc3cccs3)C2SC1.[Na+]` (configuration not stated), the growth inhibition call is “active”.
Turning to `O=C(O)c1ccnc(N2CC(O)(c3ccc(OCc4c(-c5c(Cl)cccc5Cl)noc4C4CC4)cc3Cl)C2)c1`, the growth inhibition call is “inactive”.
As for `COc1ccc(CN(C)C[C@H]2Oc3c(NS(=O)(=O)c4cn(C)cn4)cccc3C(=O)N([C@@H](C)CO)C[C@@H]2C)cc1`, the entry is “inactive”.
As for `CC(=O)N(C)C1(c2ccccc2)CCN(CCC[C@]2(c3ccc(Cl)c(Cl)c3)CCCN(C(=O)c3ccccc3)C2)CC1`, the entry is “inactive”.
`C[C@@H]1CN([C@@H](C)CO)C(=O)CCCn2nncc2CO[C@H]1CN(C)C(=O)Nc1ccc(C(C)(C)C)cc1`: the growth inhibition call was “inactive”.
As for `COc1ccc2c3c(n(c2c1)C)[C@@H](CO)N(Cc1ccccc1)C[C@]13CCN(CC1)C(=O)c1ccccc1F`, the entry is “inactive”; as for `COc1ccccc1CNC(=O)C[C@@H]1CC[C@@H]2[C@H](COC[C@@H](O)CN2C(=O)Nc2ccc(Cl)cc2)O1`, “active”; as for `C[C@@H]1CN([C@H](C)CO)C(=O)c2cccc(NC(=O)C3CCCCC3)c2O[C@H]1CN(C)C(=O)Nc1ccc(C(F)(F)F)cc1`, “inactive”.
As for `C[C@@H]1CN([C@H](C)CO)C(=O)c2cc(NC(=O)CCC(F)(F)F)ccc2O[C@@H]1CN(C)C(=O)Nc1ccc(C(F)(F)F)cc1`, the entry is “inactive”; as for `Cc1c2oc3c(C)ccc(C(=O)OC(C)C4NC(=O)C(C(C)C)N(C)C(=O)CN(C)C(=O)C5CCCN5C(=O)C(C(C)C)NC4=O)c3nc-2c(C(=O)OC(C)C2NC(=O)C(C(C)C)N(C)C(=O)CN(C)C(=O)C3CCCN3C(=O)C(C(C)C)NC2=O)c(N)c1=O` (configuration not stated), “active”.
As for `CCS(=O)(=O)N1CC[C@]2(CC1)CN([C@H](CO)c1c2c2ccc(cc2n1C)OC)C(=O)CN1CCOCC1`, the entry is “inactive”.
For the compound `C[C@H]1CN([C@@H](C)CO)C(=O)Cc2cc(NS(C)(=O)=O)ccc2O[C@@H]1CN(C)C(=O)Nc1ccc(C(F)(F)F)cc1`, the growth inhibition call was “inactive”.
As for `C#CCN([C@H](/C=C/C1CC1)[C@@H](O)Cc1ccccc1)[C@@H](Cc1ccc(-n2cc(C(=O)NO)nn2)cc1)C(=O)OC`, the entry is “inactive”.
As for `Cn1cnc(S(=O)(=O)N2C[C@H](O)COC[C@@H]3O[C@@H](CC(=O)NC4CCCC4)CC[C@H]32)c1`, the entry is “inactive”.
As for `CCCCCCCCCCCCCCCC(=O)OC1C(SC)OC(C(NC(=O)C2CC(CCC)CN2C)C(C)Cl)C(O)C1O.Cl` (configuration not stated), the entry is “inactive”.
As to `C[C@@H]1CN([C@@H](C)CO)C(=O)c2cccc(NS(C)(=O)=O)c2O[C@@H]1CN(C)C(=O)Nc1ccc(C(F)(F)F)cc1`, the growth inhibition call was “active”.
Turning to `CCOC(=O)CCC(=O)OC1C(OC2C(C)C(OC3CC(C)(OC)C(O)C(C)O3)C(C)C(=O)OC(CC)C(C)(O)C(O)C(C)C(=O)C(C)CC2(C)O)OC(C)CC1N(C)C` (configuration not stated), the growth inhibition call is “active”.
For the compound `C[C@@H]1CN([C@@H](C)CO)C(=O)CCCn2nncc2CO[C@@H]1CN(C)S(=O)(=O)c1ccccc1C#N`, the growth inhibition call was “inactive”.
As for `C[C@@H]1CN([C@@H](C)CO)C(=O)Cc2cc(NS(=O)(=O)c3cccs3)ccc2O[C@H]1CN(C)S(C)(=O)=O`, the entry is “inactive”; as for `CCCCc1oc2ccccc2c1C(=O)c1cc(I)c(OCCN(CC)CC)c(I)c1.Cl`, “inactive”; as for `CC1CCC(C(C)C)C(=O)C1` (configuration not stated), “inactive”.
As for `O=C(N[C@@H](c1ccc2c(c1)OCO2)c1ccccn1)C1CCN(CCOc2ccc(Cl)cc2Cl)CC1`, the entry is “inactive”; as for `C[C@@]1(F)[C@H](O)[C@@H](CO)O[C@H]1n1ccc(N)nc1=O`, “inactive”.
As for `Cc1cncc2cccc(S(=O)(=O)N[C@H]3CN[C@@H](COC(=O)NCCOCCOCCN)C3)c12`, the entry is “inactive”; as for `CO[C@@H]1CN(C)C(=O)c2cc(NC(=O)C3CC3)ccc2OC[C@@H](C)N(C(=O)Nc2ccc(C(F)(F)F)cc2)C[C@H]1C`, “inactive”; as for `C[C@H]1CN([C@@H](C)CO)C(=O)Cc2cc(NC(=O)Cn3cnnn3)ccc2O[C@H]1CN(C)C(=O)Nc1ccccc1`, “inactive”.
As to `Cc1cc2nc(C(=O)N[C@H]3CCN(C)C3)cc(-c3ccccc3Cl)c2c(C)c1-c1ccc(CO)cc1`, the growth inhibition call was “active”.
As for `CC(=O)NC[C@H]1CN(c2ccc(N3CCN(C(=O)CO)CC3)c(F)c2)C(=O)O1`, the entry is “active”; as for `CCCNC(=O)c1cc2c(c(-c3cccc(-c4ccc(F)cc4)c3)n1)[C@H](CCO)N([S@@](=O)C(C)(C)C)C2`, “inactive”; as for `Cc1scc2c1N(C(=O)CN1CCN(C)CC1)c1ccccc1NC2=O.Cl`, “active”.
On to `Cc1ccc(S(=O)(=O)N(C)C[C@@H]2OCCCC[C@@H](C)Oc3ccc(NC(=O)Nc4ccc(F)cc4)cc3C(=O)N([C@H](C)CO)C[C@H]2C)cc1`, for which the growth inhibition call was “inactive”.
In the case of `CON=C(C(=O)NC1C(=O)N2C(C(=O)O)=C(C[N+]3(C)CCCC3)CSC12)c1csc(N)n1.[Cl-]` (configuration not stated), the growth inhibition call was “active”.
In the case of `COc1ccc(S(=O)(=O)N(C)C[C@@H]2OCCCC[C@@H](C)Oc3ccc(NC(=O)NC4CCCCC4)cc3C(=O)N([C@H](C)CO)C[C@H]2C)cc1`, the growth inhibition call was “inactive”.
`CS(=O)(=O)O.CSc1ccc2c(c1)C(N1CCN(C)CC1)Cc1ccccc1S2` (configuration not stated): the growth inhibition call was “active”.
As for `C[C@H]1CCCCO[C@H](CN(C)CC2CCCCC2)[C@@H](C)CN([C@@H](C)CO)C(=O)c2cc(NC(=O)C3CCCCC3)ccc2O1`, the entry is “inactive”; as for `CN(C)CCCNC(=O)C[C@@H]1CC[C@@H]2[C@H](COc3ccc(NC(=O)c4cccc(F)c4)cc3C(=O)N2C)O1`, “inactive”.
As for `C[C@H](CO)N1C[C@H](C)[C@@H](CN(C)C(=O)Nc2ccccc2)OCCCC[C@H](C)Oc2ccc(NC(=O)Nc3cccc4ccccc34)cc2C1=O`, the entry is “inactive”.
As for `C[C@@H]1CN([C@H](C)CO)C(=O)c2cc(NC(=O)CCN3CCOCC3)ccc2O[C@H]1CN(C)C(=O)Nc1ccc2c(c1)OCO2`, the entry is “inactive”.
As for `COc1ccc(S(=O)(=O)N(C)C[C@H]2Oc3ccc(NC(=O)C4CC4)cc3C(=O)N([C@@H](C)CO)C[C@@H]2C)cc1`, the growth inhibition call is “inactive”.
As for `CSc1c(-c2ccc(Cl)cc2)[nH]c2ccccc12`, the entry is “active”; as for `C[C@@H]1CCCCO[C@H](CN(C)C(=O)Nc2ccc(C(F)(F)F)cc2)[C@@H](C)CN([C@H](C)CO)C(=O)c2cc(NS(=O)(=O)c3cn(C)cn3)ccc2O1`, “inactive”.
As for `Cc1cc(C)cc(C(=O)N(C)[C@H](Cc2ccc(-c3ccccc3)cc2)C(=O)N[C@@H](Cc2c[nH]c3ccccc23)C(=O)O)c1`, the entry is “active”.
With `C[C@@H]1CN([C@H](C)CO)C(=O)Cc2cc(NC(=O)CCCCCC(=O)Nc3ccccc3N)ccc2O[C@H]1CN(C)C(=O)Nc1ccc(F)cc1`, the growth inhibition call is “inactive”.
In the case of `C[C@@H]1CCCCO[C@H](CN(C)C(=O)Nc2ccccc2)[C@H](C)CN([C@H](C)CO)C(=O)c2cc(NS(=O)(=O)c3ccc(Cl)cc3)ccc2O1`, the growth inhibition call is “inactive”.
On to `Cc1noc(C)c1NC(=O)Nc1ccc2c(c1)C(=O)N([C@@H](C)CO)C[C@H](C)[C@H](CN(C)C(=O)NC1CCCCC1)OCCCC[C@H](C)O2`, for which the growth inhibition call was “inactive”.
As for `C[C@H]1CCCCO[C@H](CN(C)C(=O)C2CCCCC2)[C@@H](C)CN([C@@H](C)CO)C(=O)c2cc(NC(=O)c3ccccc3)ccc2O1`, the entry is “inactive”; as for `COc1ccccc1CNC(=O)C[C@H]1CC[C@@H]2[C@H](COC[C@@H](O)CN2C(=O)Nc2ccc(Cl)cc2)O1`, “active”.
As for `COC(=O)N/N=C/c1ccc([N+](=O)[O-])o1`, the entry is “inactive”; as for `COc1ccc(S(=O)(=O)N(C)C[C@@H]2OCCCC[C@@H](C)Oc3ccc(NC(=O)Nc4c(C)noc4C)cc3C(=O)N([C@H](C)CO)C[C@H]2C)cc1`, “inactive”; as for `Cc1cccnc1[C@@H](NC(=O)C1CCN(Cc2ccc(Cl)c(Cl)c2)CC1)c1ccc(Cl)cc1`, “inactive”.
As for `C[C@H](O)C#Cc1cnc2c(c1)C(=O)N([C@@H](C)CO)C[C@@H](C)[C@H](CN(C)Cc1cncnc1)O2`, the entry is “inactive”; as for `NNC(=O)COc1ccccc1`, “inactive”.
Regarding `c1ccc(CCNc2ccnc3cc4ccccc4cc23)cc1`, the growth inhibition call was “active”.
As for `CCN1CCN(C(=O)N[C@@H](C(=O)N[C@@H]2C(=O)N3[C@@H]2SC(C)(C)[C@@H]3C(=O)O)c2ccccc2)C(=O)C1=O`, the entry is “active”; as for `C[C@@H]1CN([C@@H](C)CO)C(=O)Cc2cc(NS(=O)(=O)c3ccc(Cl)cc3)ccc2O[C@@H]1CN(C)C(=O)Nc1ccc(C(F)(F)F)cc1`, “inactive”.
As for `CO/N=C(\C(=O)N[C@@H]1C(=O)N2C(C(=O)O)=C(C[N+]3(C)CCCC3)CS[C@H]12)c1csc(N)n1`, the entry is “active”; as for `COc1ccc(CC(=O)c2ccc(O)cc2O)cc1`, “inactive”; as for `Cc1noc(C)c1S(=O)(=O)N(C)C[C@@H]1Oc2ccc(NC(=O)Cn3cnnn3)cc2CC(=O)N([C@H](C)CO)C[C@@H]1C`, “inactive”.
As for `CCCCCCOC(=O)/N=C(/N)c1ccc(NCc2nc3cc(C(=O)N(CCC(=O)OCC)c4ccccn4)ccc3n2C)cc1`, the entry is “inactive”; as for `COc1ccc(NC(=O)N(C)C[C@H]2Oc3ncc(C#C[C@@H](C)O)cc3C(=O)N([C@@H](C)CO)C[C@H]2C)cc1`, “inactive”.
Regarding `COCC(=O)N1C[C@]2(C1)CN([C@@H](CO)c1[nH]c3cc(ccc3c12)OC)S(=O)(=O)C`, the growth inhibition call is “inactive”.
Turning to `Cc1cccc(S(=O)(=O)N2C[C@H](O)COC[C@@H]3O[C@@H](CC(=O)NCc4ccc5c(c4)OCO5)CC[C@H]32)c1`, the growth inhibition call was “inactive”.
As for `COc1cc(O)c(C(=O)O)c(O)c1`, the entry is “inactive”; as for `CO[C@@H]1CC[C@@H]2[C@H]1OCCN2C(=O)N(C)C`, “inactive”.
As for `CC(C)[C@H]1CC[C@@H](C)C[C@@H]1NC(=O)c1cccc2ccccc12`, the entry is “inactive”.
As for `CCCC[C@@H](C)/C=C(C)/C=C(\C)C(=O)NC1=C[C@@](O)(/C=C/C=C/C=C/C(=O)NC2C(=O)CCC2=O)[C@@H]2O[C@@H]2C1=O`, the entry is “active”.
As to `COC(=O)[C@H]1c2cc3c(c(O)c2[C@@H](O[C@@H]2O[C@H](C)[C@H](OC)[C@](C)(OC)[C@@H]2OC)C[C@@]1(C)O)C(=O)c1c(O)cc2c(c1C3=O)O[C@H]1O[C@@]2(C)[C@@H](O)[C@H](N(C)C)[C@@H]1O`, the growth inhibition call was “active”.
Turning to `CO[C@@]12[C@@H]3N[C@@H]3CN1C1=C(C(=O)C(N)=C(C)C1=O)[C@@H]2COC(N)=O`, the growth inhibition call is “active”.
